From PubChem BioAssay AID1645872 (National Center for Advancing Translational Sciences (NCATS), 2021)
Inconclusive results are not listed. Active and inactive are the calls of the source. Calls come from the whole dose curve; as a rule, active = well fitted inhibition curve with a large enough effect; inconclusive = small, poorly fitted or top-dose-only effect; inactive = flat fitted curve, though single readings scatter. Numbered stars: 1 amine (or outer) side, 2 acyl side, 3 side chain; on linkers, the order of the positions; unused ones are H or OH. Peptide text beside a SMILES is read from it. CO = O=C([*:1])[*:2]

Each compound was assayed against Papain (Carica papaya) (UniProt P00784) (assay: Confirmatory qHTS assay for inhibitors of the protease papain). Conditions: papain Z-FR-AMC cleavage, fluorescence; series mostly up to 49.8 µM.
Papain (Carica papaya), sequence (P00784 whole entry, looked up): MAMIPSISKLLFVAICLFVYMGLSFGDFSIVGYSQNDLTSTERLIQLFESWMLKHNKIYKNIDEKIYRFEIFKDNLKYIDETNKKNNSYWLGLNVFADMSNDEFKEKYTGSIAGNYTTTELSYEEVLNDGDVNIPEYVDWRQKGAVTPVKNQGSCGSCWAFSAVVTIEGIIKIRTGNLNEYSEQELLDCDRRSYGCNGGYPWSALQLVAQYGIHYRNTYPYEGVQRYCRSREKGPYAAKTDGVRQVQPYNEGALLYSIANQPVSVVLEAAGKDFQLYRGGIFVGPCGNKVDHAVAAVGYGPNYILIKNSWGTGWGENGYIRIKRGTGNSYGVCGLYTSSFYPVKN
Excerpt: Principal Investigator: Sam Michael National Center for Advancing Translational Sciences, National Institutes of Health, Rockville, MD Current high-throughput screening (HTS) assay validation is often a manual process, though this can be enhanced by design-of-experiment approaches. An artificial intelligence-driven (AI/ML) assay optimization was developed as part of the NCATS A Specialized Platform for Innovative Research Exploration (ASPIRE) Initiative to accelerate preclinical drug discovery. We describe the development of an autonomous Cloud-based computational driven assay optimization system using the Kebotix adaptive optimization algorithm. The Kebotix Bayesian optimization algorithm identify and test the global optimum of the full 294 design-of-experiment (DOE) with a high optimization probability > 95%, and achieved a five-fold reduction in costs for reagents and lab supplies and HTE run-time. The proposed algorithm found suitable conditions for optimal assay performance. A cell-free assay for papain protease activity was chosen for proof-of-concept. This assay was ideal because its low cost and suitable for large amount of experiments, and previous NCATS experience would allow for historical comparisons. […] Described herein is the results of the papain qHTS assay.
PROTOCOL TABLE SEQUENCE No. (e.g., 1, 2, 3, etc.); PARAMETER (e.g., Cells, Incubation, Reagent, etc.); VALUE and DESCRIPTION. 1; Reagent; 3 uL; 4/3x Enzyme solution (working concentration of 5 nM) or 3 uL buffer 2; Compounds; 17 nL; library compounds and controls (working concentration of 169 nM - […]) 3; Time; 15 min; room temperature incubation 4; Reagent; 1 uL; 4x 2 uM Z-FR-AMC substrate 5; Centrifugation; 1000 rpm; 15 sec centrigure 6; Detection; Fluorescence Read 1; ViewLux plate reader 7; Time; 10 min; room temperature incubation 8; Detection; Fluorescence Read 2; ViewLux plate reader NOTES (numbers refer to Sequence numbers above; values are from representative experiments) 1; Dispense 3 uL of [4/3x] 5 nM Papain-buffer solution in medium-binding black solid-bottom Greiner plates (789176-F); columns 1-2 and […]. Dispense 3 uL of assay buffer (100 mM Na-acetate pH 5.5, 5 mM DL-Cysteine, 0.01% Tween20) to columns 3 and 4. 2; Compounds are single pin-transferred (17 nL) for a final concentration range of 0.664 nM - 39.2 uM. 3; Room temperature incubation. 4; Dispense 1 uL of [4x] 2 uM Z-FR-AMC substrate solution into the assay plate, columns 1 - 48. 5; Centrifuge the assay plate to remove bubbles. 6; Initial fluorescence signal (Read 1) is obtained using the ViewLux plate reader (PerkinElmer) equipped with a 340(30) nm excitation filter; 450(20) nm emission filter; 2 sec exposure time at energy set to 2000. 7; Room temperature incubation in the dark. 8; Final fluorescence signal (Read 2) is obtained using the ViewLux plate reader (PerkinElmer) equipped with a 340(30) nm excitation filter; 450(20) nm emission filter; 2 sec exposure time at energy set to 2000.
For `N#Cc1nc(Nc2cccc(F)c2)nc(NC2CCCC2)n1`, the Potency was 115 nM (active). With `O=c1oc(Cl)c(Cl)c2ccccc12` the Potency was “inactive”. For `CC(C)C[C@H](NC(=O)[C@@H](NC(=O)N[C@@H](Cc1ccccc1)C(=O)O)[C@H]1CCN=C(N)N1)C(=O)N[C@H](C=O)Cc1ccccc1`, the Potency was 10.2 nM (active). With `N#Cc1nc(Nc2cc(F)cc(F)c2)nc(NC2CCCC2)n1` the Potency was 162 nM (active). In the case of `CCOc1nc(C#N)nc(N2CCCCC2)n1`, the Potency is reported as 182 nM (active). For `N#Cc1nc(Nc2cccc(Cl)c2)nc(NC2CCCC2)n1`, the Potency was 289 nM (active). For `N#Cc1nc(Nc2ccc(F)cc2)nc(NC2CCCC2)n1`, the Potency was 102 nM (active). With `N#Cc1nc(Nc2ccccc2)nc(NC2CCCC2)n1` the Potency was 81.4 nM (active). `CC(C)C(NC(=O)C(CCCN=C(N)N)NC(=O)NC(Cc1ccccc1)C(=O)O)C(=O)NC(C=O)CCCN=C(N)N` (stereo not drawn) ({Phe-CO}-Arg-Val-Arg-aldehyde; configuration not given here) was tested, and the Potency was 12.9 nM (active). With `CC(=O)N[C@@H](CC(C)C)C(=O)N[C@@H](CC(C)C)C(=O)N[C@H](C=O)CCCN=C(N)N` the Potency was 10.2 nM (active). `Cc1cccc(Nc2nc(C#N)nc(NC3CCCC3)n2)c1` was tested, and the Potency was 64.7 nM (active). With `COc1cccc(Nc2nc(C#N)nc(NC3CCCC3)n2)c1` the Potency was 57.6 nM (active). With `COc1ccc(Nc2nc(C#N)nc(NC3CCCC3)n2)cc1` the Potency was 102 nM (active).
